The source of these data is the supplement of paper PMC6555819.

The experiment concerns VDR:RXRa (NR concentration 270 nM, RXRa partner concentration 90 nM). Nature of the experiment: PBM binding z-score (relative to random genomic background probes); higher = stronger binding; sequences stand for … in GC…GCGATTGACAGCGTAGAATGAAGG
How it is done: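 Protein-binding microarray (Agilent 4x180K custom design, double-stranded 60-nt probes: 5' GC cap, 34-nt variable region, 24-nt constant primer region; full probe sequence given). Purified or IVT nuclear receptor:RXRα heterodimers (3:1 NR:RXRα, mostly 270:90 nM) or homodimers were incubated for 1 h in PBS with 2% milk and no ligand, then detected with Alexa488 antibodies. Fluorescence from o1-orientation probes (~5 replicates averaged) was converted to z-scores against 500 random hg19 background probes. Variable regions are seed direct-repeat (DR0–DR5) sites, all their single-nucleotide variants and half-site ablations.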
Consider TCATATAGGTAATACAGATGAAAGTCGGCATCTA, for which the PBM binding z-score stood at 0.886.

The sequence ATCTCTAGGTAGAAGTTCAGTGAATCCCGAGGAT came in with a PBM binding z-score of 0.473. Then CCTCGGAGGACAACGGGAGGTCAGAGCTGCCAGA, with 1.91.

The sequence CGTCCAAGGTCAAGGTCTGTGAAAGAGACTCGAA had a PBM binding z-score of 3.73. With ATCGAAAGGTCGAGGTGAGCATAGAGAAAGGGAA, the PBM binding z-score is 2.36. Then TCTTGTAGATCACAGGTTAAGAAAGCCGAAGCCT, with 0.396; and TCTACTTGGTCAAAGGTCACACACTCGAAATGCG, with 5.28. The sequence TCATATAGGTAAAGGTCAAAGTCGAACGATATGA had a PBM binding z-score of 4.77. Then ACTTACGGGTCAACTAGGTTATAGCACGCGTATA, with 5.88; and CAAACTAGGTCACAGGTCAAAGTCGAGCCAACCA, with 4.33; and TCATATAGGTAAACAGGTGAAATTCCGTAAGTTA, with 1.35. For ATACCAAGGTGATCGTGAGGGCGTTGATACTAAC, the PBM binding z-score was determined as 1.42. In turn, TCTTGTAGATCAACAGGAGGTTAAGATAGATCGA gave a PBM binding z-score of 0.488. To CAGCCTAGGACAGGGCCAGTATAGGAGGAACGTT belongs -0.833.

In turn, ATATGTAGGTTACATACGGGTCATTCAGGCTATG yielded a PBM binding z-score of 4.14. Then GCGACTGGGGCATCATCAGGTTACCATAACTTAA, with 0.00777; and TAGAGTAGGTTACCAATGGGGCATTCAGCTTTCT, with 0.34; and CCGACTGGGGCAGAAAGGTTACCCTACCATCCGG, with 0.717. Then TCTAGTTGGTGAAAGGTCACACACTCGAAATGCG, with 4.89; and TCTTGTAGATCAAAGGTGAAGAAAGCCGAAGCCT, with 0.74. In turn, CCGACTGGGGCATAAGGTTATCATAAGCCAGCCC gave a PBM binding z-score of 0.25.

In turn, CAAATTAGGTCACCGGAAGGTCAAAGTCCGCATG registered a PBM binding z-score of 5.86. To CGTCCAAGGTCATAGGAGGTCAGGGAAGACAGAT belongs 6.49; to AGAATGAGGTTAACATCAGGGAAACAGAATACAT, 1.75; to TCATATAGCTAATACAGGTGAAAGTCGGCATCTA, 0.529.

For the sequence CCAGACAGGTGAGAACGTAACTCAGCCTCGATTA, the PBM binding z-score was -0.0392. The sequence ACTCGGAGGACAAAGGTCAGTGCTACGCCAGTGA registered a PBM binding z-score of 2.82. As for TCTTGTAGATCAACAGGAGGTCAAGAAAGATCGA, the PBM binding z-score amounted to 3.14. Turning to CGTGAAAGTTCAACTAAGGTAACGTAAAGCACGC, the PBM binding z-score is 4.46.

As for ATATGTAGGTTACATCCGGGTCATTGAGGCTATG, the PBM binding z-score is 5.02. Then CCTACTGGGCGAAAAAGGTCATTGATGCCGATAA, with 4.21; and CGTCCAAGGTCATAGGACGTCAGTGAAGACAGAT, with 4.13; and TCTGCTAGGTCAACGATGGTCTGCTAATCTGCTA, with 0.981. To CGAACTAGGCCAAGGACAGTGAATCTCCGCACGC belongs -0.579; to CGTCCAAGGTCAAAGCTAGGTCAGTGAAAGCATT, 5.25. To CCTCGGAGAACAGAAGGTCAGAGCTGTCCGCTTT belongs 1.03; to CGAACGAGGGCATGAGTTGATAGCAAATGCCGAT, 1.43; to TGGCCTAGGTCAGATCGGGCCAGTATACGCTATA, 0.424. GCGACTGAGGCAAAGCAGGTTACCATAAGGTTGG: the PBM binding z-score was -0.292.

TCAGCCAGGTGAAGGTAACTCAGGTACGCAGTCG showed a PBM binding z-score of 0.261.
